# Measurements taken from the supplement of paper PMC7724964.
# T1: ENAH 9-116 WH1 (domain begin residue: 9, domain end residue: 116), Q8N8S7
# T1 chain: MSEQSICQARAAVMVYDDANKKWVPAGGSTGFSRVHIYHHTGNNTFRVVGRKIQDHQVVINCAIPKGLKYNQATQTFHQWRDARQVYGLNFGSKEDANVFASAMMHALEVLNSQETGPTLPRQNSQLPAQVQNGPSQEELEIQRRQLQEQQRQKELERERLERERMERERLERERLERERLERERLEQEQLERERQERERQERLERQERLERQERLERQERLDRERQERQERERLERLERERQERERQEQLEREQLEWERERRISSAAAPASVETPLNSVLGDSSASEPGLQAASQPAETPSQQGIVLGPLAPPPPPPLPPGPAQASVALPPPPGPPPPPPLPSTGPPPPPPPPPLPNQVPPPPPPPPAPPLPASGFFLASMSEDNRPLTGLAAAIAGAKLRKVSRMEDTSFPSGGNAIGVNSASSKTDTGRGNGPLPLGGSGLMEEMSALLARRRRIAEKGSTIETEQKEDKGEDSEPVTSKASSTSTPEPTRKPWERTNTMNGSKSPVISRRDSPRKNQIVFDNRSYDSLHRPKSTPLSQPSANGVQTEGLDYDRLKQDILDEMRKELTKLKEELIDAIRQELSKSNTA
# T2: ESRRG 219-458 Hormone_recep (domain begin residue: 219, domain end residue: 458), P62508
# T2 chain: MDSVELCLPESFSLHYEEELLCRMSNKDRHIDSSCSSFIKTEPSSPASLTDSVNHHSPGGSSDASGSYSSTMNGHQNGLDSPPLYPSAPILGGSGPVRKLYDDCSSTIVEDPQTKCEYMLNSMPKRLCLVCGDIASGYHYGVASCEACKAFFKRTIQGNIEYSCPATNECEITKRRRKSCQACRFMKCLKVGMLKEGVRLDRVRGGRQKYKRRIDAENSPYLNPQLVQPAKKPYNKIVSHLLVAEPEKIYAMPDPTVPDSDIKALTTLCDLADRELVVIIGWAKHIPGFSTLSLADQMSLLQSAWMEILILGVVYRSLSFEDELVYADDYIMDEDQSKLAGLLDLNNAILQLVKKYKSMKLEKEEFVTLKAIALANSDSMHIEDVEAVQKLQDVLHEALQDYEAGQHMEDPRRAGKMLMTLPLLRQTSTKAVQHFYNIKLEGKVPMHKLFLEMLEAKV
# T3: FKBP3 109-224 FKBP_C (domain begin residue: 109, domain end residue: 224), Q00688
# T3 chain: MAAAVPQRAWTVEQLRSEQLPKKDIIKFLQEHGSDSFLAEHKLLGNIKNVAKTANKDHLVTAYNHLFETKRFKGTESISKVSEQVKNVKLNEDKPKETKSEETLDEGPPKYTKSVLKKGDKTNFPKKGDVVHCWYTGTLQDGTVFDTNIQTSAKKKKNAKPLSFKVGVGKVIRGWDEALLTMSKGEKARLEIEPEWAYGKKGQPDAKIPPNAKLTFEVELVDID
# T4: DYNLL2 1-89 Dynein_light (domain begin residue: 1, domain end residue: 89), Q96FJ2
# T4 chain: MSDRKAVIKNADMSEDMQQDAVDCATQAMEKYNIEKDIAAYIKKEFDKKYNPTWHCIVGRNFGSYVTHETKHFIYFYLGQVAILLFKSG
# T5: ESRRA 179-423 Hormone_recep (domain begin residue: 179, domain end residue: 423), P11474
# T5 chain: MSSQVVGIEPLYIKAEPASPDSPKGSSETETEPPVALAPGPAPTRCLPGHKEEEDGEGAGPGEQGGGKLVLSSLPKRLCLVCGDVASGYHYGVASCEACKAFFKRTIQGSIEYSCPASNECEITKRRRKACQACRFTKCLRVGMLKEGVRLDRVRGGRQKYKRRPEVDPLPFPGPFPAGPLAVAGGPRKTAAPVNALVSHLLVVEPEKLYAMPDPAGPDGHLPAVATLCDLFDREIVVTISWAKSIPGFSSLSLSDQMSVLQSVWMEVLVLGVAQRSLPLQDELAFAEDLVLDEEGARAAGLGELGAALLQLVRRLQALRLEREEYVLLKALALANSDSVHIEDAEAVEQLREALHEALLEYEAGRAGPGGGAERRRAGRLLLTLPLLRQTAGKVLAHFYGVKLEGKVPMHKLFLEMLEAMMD
# T6: SPRED1 13-131 WH1 (domain begin residue: 13, domain end residue: 131), Q7Z699
# T6 chain: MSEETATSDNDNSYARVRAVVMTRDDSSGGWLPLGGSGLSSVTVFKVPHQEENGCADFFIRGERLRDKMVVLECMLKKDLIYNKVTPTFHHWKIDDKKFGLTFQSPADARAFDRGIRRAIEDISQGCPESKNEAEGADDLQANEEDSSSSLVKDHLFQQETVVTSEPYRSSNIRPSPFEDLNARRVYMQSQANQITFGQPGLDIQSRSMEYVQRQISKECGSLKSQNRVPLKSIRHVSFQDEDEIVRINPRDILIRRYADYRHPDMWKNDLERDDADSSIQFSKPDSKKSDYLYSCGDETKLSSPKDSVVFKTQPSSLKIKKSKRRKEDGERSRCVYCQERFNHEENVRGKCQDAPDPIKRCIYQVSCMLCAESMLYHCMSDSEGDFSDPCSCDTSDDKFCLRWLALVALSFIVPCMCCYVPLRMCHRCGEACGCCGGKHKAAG
# T7: ESR2 263-500 Hormone_recep (domain begin residue: 263, domain end residue: 500), Q92731
# T7 chain: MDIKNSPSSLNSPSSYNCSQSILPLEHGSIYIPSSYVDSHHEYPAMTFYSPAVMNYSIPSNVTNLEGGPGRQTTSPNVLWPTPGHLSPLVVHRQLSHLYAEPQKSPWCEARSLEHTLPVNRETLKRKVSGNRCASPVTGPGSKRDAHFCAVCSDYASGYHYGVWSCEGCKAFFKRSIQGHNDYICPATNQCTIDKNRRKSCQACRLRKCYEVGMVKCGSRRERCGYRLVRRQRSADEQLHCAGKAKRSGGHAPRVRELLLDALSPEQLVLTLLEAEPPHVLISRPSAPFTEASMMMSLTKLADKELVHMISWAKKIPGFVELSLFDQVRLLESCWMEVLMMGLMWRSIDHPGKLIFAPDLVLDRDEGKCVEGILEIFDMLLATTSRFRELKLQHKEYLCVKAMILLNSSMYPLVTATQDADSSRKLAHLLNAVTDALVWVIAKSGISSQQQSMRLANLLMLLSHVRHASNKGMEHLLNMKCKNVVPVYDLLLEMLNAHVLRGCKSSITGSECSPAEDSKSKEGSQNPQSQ
# T8: EEF1A1 244-333 GTP_EFTU_D2 (domain begin residue: 244, domain end residue: 333), P68104
# T8 chain: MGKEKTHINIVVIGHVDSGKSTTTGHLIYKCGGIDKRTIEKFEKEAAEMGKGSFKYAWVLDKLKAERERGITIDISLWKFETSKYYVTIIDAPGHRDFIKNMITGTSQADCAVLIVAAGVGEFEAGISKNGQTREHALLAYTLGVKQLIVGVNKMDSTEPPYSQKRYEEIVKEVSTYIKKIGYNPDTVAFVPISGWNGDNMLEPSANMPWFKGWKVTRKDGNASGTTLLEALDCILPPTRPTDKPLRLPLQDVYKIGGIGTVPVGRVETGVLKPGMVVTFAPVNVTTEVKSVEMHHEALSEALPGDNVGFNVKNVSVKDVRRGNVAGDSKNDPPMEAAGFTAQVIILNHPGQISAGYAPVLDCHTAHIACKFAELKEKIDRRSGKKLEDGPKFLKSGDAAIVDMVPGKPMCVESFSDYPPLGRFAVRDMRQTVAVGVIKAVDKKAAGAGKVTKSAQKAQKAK
# Assays:
# Assay in all cases: phage ELISA signal ratio (GST-PRM binding over GST background); higher = stronger binding of peptide-phage to the PRM
# [1] = biological target: T1, ENAH 9-116 WH1 (domain begin residue: …
# Outline: (§1)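 Each value is the phage ELISA signal on the glutathione S-transferase (GST)-domain fusion divided by the signal on GST alone. Human peptide recognition domains were expressed in 96-well plates, fused to the C-terminus of GST, and selected against an M13 phage library carrying randomized, cysteine-free, glycine-flanked hexadecapeptides on the gene-8 major coat protein. After five selection rounds, approximately 48 individual clones from rounds 4 and 5 were tested by phage ELISA, and positive clones were sequenced.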
# [2] = biological target: T2, ESRRG 219-458 Hormone_recep (domain …
# Outline: as §1
# [3] = biological target: PCMT1 1-227 PCMT (domain begin residue: 1, domain end residue: 227), P22061
# Sequence of PCMT1 1-227 PCMT (domain begin residue: 1, domain end residue: 227), P22061 (P22061 whole entry): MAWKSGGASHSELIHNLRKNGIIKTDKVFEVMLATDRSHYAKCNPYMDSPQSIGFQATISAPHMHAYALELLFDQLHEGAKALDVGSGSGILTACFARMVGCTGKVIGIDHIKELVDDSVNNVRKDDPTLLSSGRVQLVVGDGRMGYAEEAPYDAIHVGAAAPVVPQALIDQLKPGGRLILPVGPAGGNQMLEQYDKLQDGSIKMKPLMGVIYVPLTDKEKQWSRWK
# Outline: as §1
# [4] = biological target: T3, FKBP3 109-224 FKBP_C (domain begin …
# Outline: as §1
# [5] = biological target: T4, DYNLL2 1-89 Dynein_light (domain begin …
# Outline: as §1
# [6] = biological target: T5, ESRRA 179-423 Hormone_recep (domain …
# Outline: as §1
# [7] = biological target: T6, SPRED1 13-131 WH1 (domain begin …
# Outline: as §1
# [8] = biological target: EIF4E 2-217 IF4E (domain begin residue: 2, domain end residue: 217), P06730
# Sequence of EIF4E 2-217 IF4E (domain begin residue: 2, domain end residue: 217), P06730 (P06730 whole entry): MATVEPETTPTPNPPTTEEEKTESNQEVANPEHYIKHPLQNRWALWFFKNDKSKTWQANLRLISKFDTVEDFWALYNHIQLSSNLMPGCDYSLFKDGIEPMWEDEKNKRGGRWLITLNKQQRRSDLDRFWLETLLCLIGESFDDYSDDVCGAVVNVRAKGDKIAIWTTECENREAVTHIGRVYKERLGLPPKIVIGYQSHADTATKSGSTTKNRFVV
# Outline: as §1
# [9] = biological target: EIF4A1 29-237 DEAD (domain begin residue: 29, domain end residue: 237), P60842
# Sequence of EIF4A1 29-237 DEAD (domain begin residue: 29, domain end residue: 237), P60842 (P60842 whole entry): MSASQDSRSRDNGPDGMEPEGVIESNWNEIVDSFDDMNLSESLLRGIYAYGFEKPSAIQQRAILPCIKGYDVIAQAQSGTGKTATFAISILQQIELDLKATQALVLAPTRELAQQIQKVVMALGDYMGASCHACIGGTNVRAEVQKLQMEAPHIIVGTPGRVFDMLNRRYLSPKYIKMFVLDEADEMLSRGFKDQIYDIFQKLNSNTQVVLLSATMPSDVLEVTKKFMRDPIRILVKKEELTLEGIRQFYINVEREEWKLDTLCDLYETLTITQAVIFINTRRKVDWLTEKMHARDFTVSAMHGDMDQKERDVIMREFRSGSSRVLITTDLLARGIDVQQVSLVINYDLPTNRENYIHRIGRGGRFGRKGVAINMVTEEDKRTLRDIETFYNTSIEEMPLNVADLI
# Outline: as §1
# [10] = biological target: EIF2S1 9-93 S1 (domain begin residue: 9, domain end residue: 93), P05198
# Sequence of EIF2S1 9-93 S1 (domain begin residue: 9, domain end residue: 93), P05198 (P05198 whole entry): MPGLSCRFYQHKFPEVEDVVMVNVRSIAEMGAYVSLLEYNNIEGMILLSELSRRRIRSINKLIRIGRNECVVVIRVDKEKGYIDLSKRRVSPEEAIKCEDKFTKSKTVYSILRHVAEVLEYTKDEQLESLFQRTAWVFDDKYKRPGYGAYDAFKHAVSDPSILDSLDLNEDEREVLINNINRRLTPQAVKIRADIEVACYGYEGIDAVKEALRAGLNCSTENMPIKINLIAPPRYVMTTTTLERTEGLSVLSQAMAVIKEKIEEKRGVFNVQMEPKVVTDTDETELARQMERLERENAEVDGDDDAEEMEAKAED
# Outline: as §1
# [11] = biological target: T7, ESR2 263-500 Hormone_recep (domain …
# Outline: as §1
# [12] = biological target: T8, EEF1A1 244-333 GTP_EFTU_D2 (domain …
# Outline: as §1
# [13] = biological target: EGFR 334-495 Recep_L_domain (domain begin residue: 334, domain end residue: 495), P00533
# Outline: as §1
binder,measurement,setting,value
WEGNQWEWPPAYMELM,phage ELISA signal ratio,[1],7.2
SFPFLKMYLDPEPDDV,phage ELISA signal ratio,[2],11.2
same,phage ELISA signal ratio,[3],11.2
KGVFLPEIEWKQGYDQ,phage ELISA signal ratio,[4],11.9
GTQTDEIFYLREYKSM,phage ELISA signal ratio,[5],19.2
EFNQWFADHWQQWHYE,phage ELISA signal ratio,[6],3.76
same,phage ELISA signal ratio,[7],5.28
TNPPAEHMSRLHWELT,phage ELISA signal ratio,[2],18.2
same,phage ELISA signal ratio,[3],18.2
VQTIGTWEWDHVPVEV,phage ELISA signal ratio,[5],41
SVWWFGQTPYVLWEAS,phage ELISA signal ratio,[8],7.15
SSTTGDDVLNSLTEMP,phage ELISA signal ratio,[5],34.4
WTQTMNNITPWIEGIA,phage ELISA signal ratio,[5],26.2
EMPQYMMTWYYEPDST,phage ELISA signal ratio,[9],5.95
VDQASQTWVWWAGQAY,phage ELISA signal ratio,[5],35.9
EYTNWYWLGYLPETVM,phage ELISA signal ratio,[10],14.6
FLYYYGLSHNWFGDQT,phage ELISA signal ratio,[8],7.6
ETQTPEWMGWLMESAI,phage ELISA signal ratio,[5],34.3
EERTWSFEEWLWMPAM,phage ELISA signal ratio,[11],26.6
VHRDYQLGHEWLVFIN,phage ELISA signal ratio,[2],13.1
same,phage ELISA signal ratio,[3],13.1
ATPPQLTAHPNFMMWF,phage ELISA signal ratio,[12],8.96
TQTMSWTGEKPQQWEM,phage ELISA signal ratio,[5],27
VQTEAWWPLQTPAWMV,phage ELISA signal ratio,[5],19.7
GVDVWLWDKQWNMWMP,phage ELISA signal ratio,[11],25.9
TQTDVISWQEFIFMRP,phage ELISA signal ratio,[5],36.2
TQTEPYKHQDQAHTRG,phage ELISA signal ratio,[5],26.1
AMVQTEDDWEMMWEQL,phage ELISA signal ratio,[5],17.6
QWDFSQMTWWPIEEWK,phage ELISA signal ratio,[13],13.3
TQTGFGQAHMETPHSL,phage ELISA signal ratio,[5],35.8
TQFGETWVNWIPLTIT,phage ELISA signal ratio,[5],25.9
